According to PubChem BioAssay:
The source made the active and inactive calls.

Columns and labels:
[1] = system: Wnt5a (protein binding on small-molecule microarray); assay: Wnt5a binders on small-molecule microarray, primary screen, biophysical, 635/667 nm fluorescence (AID 1142); settings: 635 nm fluorescence, higher = more signal;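 further: fluorescence read at 667 nm with signal to noise per printed feature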
[2] = cell viability in Huh7 cells, primary screen, cytotoxicity control for HCV replication inhibitor project, CellTiter-Glo luminescence, basal, 48 h (AID 1143); settings: Huh7 HCV replicon, higher = more signal, called active from +8 up or from −8 down;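 further: Huh7 hepatoma cells carrying a hepatitis C replication reporter with no stimulus; test concentration not given here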
[3] = CREB reporter modulators without forskolin, primary screen, cell-based, PC12, CRE-LacZ reporter, unstimulated (AID 1145); settings: no forskolin, luminescence, 4.5 h, higher = more signal, called active from +8 up or from −8 down
[4] = CREB reporter modulators under forskolin, primary screen, cell-based, PC12, CRE-LacZ reporter, forskolin-stimulated (AID 1146); settings: luminescence, 4.5 h, higher = more signal, called active from +8 up or from −8 down;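 further: PC12 cells with 6xCRE LacZ reporter stimulated by forskolin 10 µM; beta-galactosidase reporter signal reflecting CREB driven transcription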
[5] = molecular target: Streptavidin (Streptomyces avidinii) (UniProt P22629); assay: streptavidin binders on small-molecule microarray, primary screen, artefact control for SMM compound annotation, biophysical, 635/667 nm fluorescence (AID 1147); settings: streptavidin binding, higher = more signal;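 further: signal reflects streptavidin binding to arrayed compounds as a control protein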
Sequence of Streptavidin (Streptomyces avidinii) (P22629 whole entry, looked up): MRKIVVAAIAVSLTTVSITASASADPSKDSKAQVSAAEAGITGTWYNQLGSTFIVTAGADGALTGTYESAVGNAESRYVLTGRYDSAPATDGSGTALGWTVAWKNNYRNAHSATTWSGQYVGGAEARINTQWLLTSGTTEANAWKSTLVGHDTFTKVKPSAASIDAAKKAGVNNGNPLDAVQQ

[6] = small-molecule binders of probe aInhba, primary screen, biochemical, small-molecule microarray, 635/667 nm fluorescence (AID 1148); settings: higher = more signal;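 further: score merges 667nm spot fluorescence with signal-to-noise for antibody binding to printed compounds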
Torsin-1A (Homo sapiens) [7] = molecular target: Torsin-1A (Homo sapiens) (UniProt O14656); assay: torsin A binders from cell lysate, primary screen, small-molecule microarray, wild-type, 635/667 nm (AID 1149); settings: COS7 hTOR1A-WT lysate, 635 nm fluorescence, higher = more signal
Sequence of Torsin-1A (Homo sapiens) (O14656 whole entry, looked up): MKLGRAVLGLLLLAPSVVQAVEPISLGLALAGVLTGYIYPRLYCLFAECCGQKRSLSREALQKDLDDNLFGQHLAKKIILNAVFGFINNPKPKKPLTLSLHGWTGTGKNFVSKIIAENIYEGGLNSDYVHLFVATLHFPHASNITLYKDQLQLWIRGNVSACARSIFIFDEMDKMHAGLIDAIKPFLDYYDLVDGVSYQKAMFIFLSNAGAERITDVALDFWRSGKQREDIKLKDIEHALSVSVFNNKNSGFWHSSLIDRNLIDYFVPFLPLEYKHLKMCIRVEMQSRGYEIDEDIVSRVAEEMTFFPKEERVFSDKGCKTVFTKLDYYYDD

Torsin-1A (Homo sapiens) [8] = molecular target: Torsin-1A (Homo sapiens) (UniProt O14656); assay: small-molecule binders of mutant TOR1A in lysate, primary screen, cell lysate, small-molecule microarray, COS7 lysate, 635/667 nm fluorescence (AID 1150); settings: COS7 hTOR1A mutant lysate, 635 nm fluorescence, higher = more signal;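 further: score pools 667 nm emission and signal to noise measuring lysate protein binding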
[9] = system: Sonic hedgehog protein (Shh); assay: small-molecule binders of Shh protein, primary screen, biochemical, small-molecule microarray, 635/667 nm fluorescence (AID 1151); settings: small-molecule microarray binding, 635 nm fluorescence; higher = more signal;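 further: Shh protein binding to compounds spotted on small-molecule microarray slides; score combines spot fluorescence intensity with signal-to-noise across triplicate slides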
[10] = E. coli DRC41 culture turbidity changes, primary screen, E. coli filamentation inducer project, strain DRC41, OD650, 48 h (AID 1152);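 further: E. coli MC1000 strain DRC41 lacking acrAB efflux pump and sulA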; settings: E. coli DRC41 (acrAB sulA), higher = more signal, called active from +8 up or from −8 down
[11] = small-molecule binders of probe aLefty1, primary screen, biochemical, small-molecule microarray, 635/667 nm fluorescence (AID 1153); settings: higher = more signal;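 further: score merges spot fluorescence with signal-to-noise ratio from the scanned slide images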
[12] = PSAC antagonists in infected red cells, primary screen, cell-based, P. falciparum Indochina, OD700, 1 h (AID 1154); settings: P. falciparum Indochina infected RBC osmotic lysis, higher = more signal, called active from +8 up or from −8 down
[13] = PSAC antagonists in infected red cells, primary screen, cell-based, P. falciparum Indochina, OD700, 2 h (AID 1155);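 further: lysis reports solute entry through the parasite surface anion channel PSAC; channel blockers reduce lysis of infected cells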; settings: P. falciparum Indochina infected erythrocytes, osmotic lysis OD700; higher = more signal, called active from +8 up or from −8 down
[14] = osmotic lysis modulators in infected erythrocytes, primary screen, PSAC antagonist project, cell-based, P. falciparum Indochina, OD700, 3 h (AID 1156); settings: higher = more signal, called active from +8 up or from −8 down
[15] = PSAC antagonists in infected red cells, primary screen, cell-based, P. falciparum Indochina, OD700, 18 h (AID 1157); settings: P. falciparum Indochina infected erythrocytes, osmotic lysis OD700, 18 h; higher = more signal, called active from +8 up or from −8 down
[16] = modulators of S6 phosphorylation in cells, primary screen, cell-based, A549, cytoblot, luminescence, serum-stimulated (AID 1158); settings: A549 phospho-S6 cytoblot, 5 h, higher = more signal;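 further: serum-stimulated A549 lung adenocarcinoma cells; signal is phosphorylated S6 detected by cytoblot immunostaining with HRP secondary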
[17] = molecular target: NADPH oxidase 2 (Homo sapiens) (UniProt P04839); assay: NOX2-dependent H2O2 signal modulators, primary screen, NOX inhibitor project, cell-based, HEK293-NOX2, PMA-stimulated, Amplex Red fluorescence (AID 1159); settings: 45 min, higher = more signal, called active from +8 up or from −8 down; further: test concentration not given here
Sequence of NADPH oxidase 2 (Homo sapiens) (P04839 whole entry, looked up): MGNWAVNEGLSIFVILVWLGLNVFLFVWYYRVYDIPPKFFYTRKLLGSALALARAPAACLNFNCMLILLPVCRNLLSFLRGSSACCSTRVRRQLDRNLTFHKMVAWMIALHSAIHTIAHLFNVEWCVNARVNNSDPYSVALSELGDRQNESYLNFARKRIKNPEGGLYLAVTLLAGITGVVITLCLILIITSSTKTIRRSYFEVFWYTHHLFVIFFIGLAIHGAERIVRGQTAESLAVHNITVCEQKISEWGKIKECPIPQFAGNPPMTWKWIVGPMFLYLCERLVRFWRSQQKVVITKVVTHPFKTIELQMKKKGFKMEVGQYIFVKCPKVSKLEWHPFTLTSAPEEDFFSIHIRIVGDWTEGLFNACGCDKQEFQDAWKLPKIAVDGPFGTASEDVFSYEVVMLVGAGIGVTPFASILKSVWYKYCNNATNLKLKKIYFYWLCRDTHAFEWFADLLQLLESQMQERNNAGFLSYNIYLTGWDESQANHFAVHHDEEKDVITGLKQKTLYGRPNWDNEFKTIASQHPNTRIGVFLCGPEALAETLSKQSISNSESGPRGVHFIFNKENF

[18] = molecular target: NADPH oxidase 4 (Homo sapiens) (UniProt Q9NPH5); assay: NOX4-dependent H2O2 signal modulators, primary screen, NOX inhibitor project, cell-based, HEK293-NOX4, tetracycline-induced, Amplex Red fluorescence (AID 1160); settings: 45 min, higher = more signal, called active from +8 up or from −8 down
Sequence of NADPH oxidase 4 (Homo sapiens) (Q9NPH5 whole entry, looked up): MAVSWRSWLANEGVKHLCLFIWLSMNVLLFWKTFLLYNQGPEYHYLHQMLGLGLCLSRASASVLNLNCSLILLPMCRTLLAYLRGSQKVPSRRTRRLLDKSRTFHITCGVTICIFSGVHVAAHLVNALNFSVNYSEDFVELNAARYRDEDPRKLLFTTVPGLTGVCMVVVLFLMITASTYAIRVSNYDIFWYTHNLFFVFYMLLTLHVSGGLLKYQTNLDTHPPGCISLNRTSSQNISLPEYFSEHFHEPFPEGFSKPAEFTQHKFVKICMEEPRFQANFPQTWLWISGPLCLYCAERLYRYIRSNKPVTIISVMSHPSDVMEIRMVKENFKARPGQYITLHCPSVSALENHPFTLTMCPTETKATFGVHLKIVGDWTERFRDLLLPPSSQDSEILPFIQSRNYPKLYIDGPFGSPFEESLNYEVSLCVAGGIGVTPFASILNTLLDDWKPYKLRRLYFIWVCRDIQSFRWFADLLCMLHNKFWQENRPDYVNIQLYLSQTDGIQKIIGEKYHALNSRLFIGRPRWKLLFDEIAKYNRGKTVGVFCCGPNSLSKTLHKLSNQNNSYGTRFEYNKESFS

[19] = molecular target: NADPH oxidase 5 (Homo sapiens) (UniProt Q96PH1); assay: NOX5-dependent H2O2 signal modulators, primary screen, NOX inhibitor project, cell-based, HEK293-NOX5, Amplex Red fluorescence (AID 1161); settings: HEK293-NOX5, ionomycin, 45 min, higher = more signal
Sequence of NADPH oxidase 5 (Homo sapiens) (Q96PH1 whole entry, looked up): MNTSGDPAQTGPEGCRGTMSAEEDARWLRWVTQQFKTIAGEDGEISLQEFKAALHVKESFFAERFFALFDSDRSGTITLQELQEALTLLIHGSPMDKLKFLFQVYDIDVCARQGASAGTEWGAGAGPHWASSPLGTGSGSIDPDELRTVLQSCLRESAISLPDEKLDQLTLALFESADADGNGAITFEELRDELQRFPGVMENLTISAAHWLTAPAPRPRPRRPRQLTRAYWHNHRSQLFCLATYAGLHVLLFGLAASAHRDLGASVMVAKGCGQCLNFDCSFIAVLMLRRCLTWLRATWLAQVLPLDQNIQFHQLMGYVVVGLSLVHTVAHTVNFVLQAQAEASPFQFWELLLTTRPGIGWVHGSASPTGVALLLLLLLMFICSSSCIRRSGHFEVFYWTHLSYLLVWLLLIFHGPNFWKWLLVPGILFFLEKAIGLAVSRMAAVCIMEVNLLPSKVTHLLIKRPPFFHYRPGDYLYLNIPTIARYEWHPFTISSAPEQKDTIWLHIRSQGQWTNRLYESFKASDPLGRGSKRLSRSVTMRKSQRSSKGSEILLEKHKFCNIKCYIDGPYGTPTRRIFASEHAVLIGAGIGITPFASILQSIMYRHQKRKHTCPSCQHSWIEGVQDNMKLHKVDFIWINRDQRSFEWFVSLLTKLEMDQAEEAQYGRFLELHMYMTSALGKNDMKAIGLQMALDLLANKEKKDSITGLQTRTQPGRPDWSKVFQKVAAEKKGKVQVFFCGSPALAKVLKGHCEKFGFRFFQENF

[20] = A549 cell viability effects, profiling panel, calcein-AM fluorescence, 48 h, basal (AID 1162); settings: higher = more signal; further: test concentration not given here

SMILES: CCOC(=O)C[C@H]1[C@H](OC(=O)c2ccc(-c3ccccc3)cc2)[C@@H](NC(=O)c2ccccc2)c2cc(OCCCO)ccc2N1C(=O)c1ccccc1
- composite z-score [1]: 0.15
- z-score [2]: -2.94 (inactive)
- z-score [3]: 0.251 (inactive)
- z-score [4]: -0.843 (inactive)
- composite z-score [5]: 0.0439
- composite z-score [6]: 0.105
- composite z-score (Torsin-1A (Homo sapiens) [7]): 0.217
- composite z-score (Torsin-1A (Homo sapiens) [8]): 0.792
- composite z-score [9]: 0.082
- z-score [10]: 2.36 (inactive)
- composite z-score [11]: 0.167
- z-score [12]: 0.788 (inactive)
- z-score [13]: -0.846 (inactive)
- z-score [14]: -0.0889 (inactive)
- z-score [15]: -1.09 (inactive)
- z-score [16]: 1.58
- z-score [17]: 2.09 (inactive)
- z-score [18]: 1.32 (inactive)
- z-score [19]: 3.5
- z-score [20]: 0.769

SMILES: C=CCN1C(=O)[C@]2(O[C@H](CCn3cc([C@H](O)c4ccccc4)nn3)[C@@H]([Si](C)(C)c3ccc(OC)cc3)[C@@H]2C)c2cc(N3CCOC3=O)ccc21
- composite z-score [1]: -0.185
- z-score [2]: -5.33 (inactive)
- z-score [3]: 2.8 (inactive)
- z-score [4]: -2.35 (inactive)
- composite z-score [5]: -0.0082
- composite z-score [6]: -0.224
- composite z-score (Torsin-1A (Homo sapiens) [7]): 0.772
- composite z-score (Torsin-1A (Homo sapiens) [8]): 0.76
- composite z-score [9]: -0.429
- z-score [10]: 1.46 (inactive)
- composite z-score [11]: -0.417
- z-score [12]: 4.38 (inactive)
- z-score [13]: -0.527 (inactive)
- z-score [14]: 1.03 (inactive)
- z-score [15]: -1.58 (inactive)
- z-score [16]: 0.348
- z-score [17]: -0.122 (inactive)
- z-score [18]: 1.61 (inactive)
- z-score [19]: -2.66
- z-score [20]: 0.0522

SMILES: CC(C)(C)OC(=O)CC[C@]1(C(=O)NCc2ccccc2)N=C(c2ccc(OCCCO)cc2)O[C@H]1c1ccccc1N=[N+]=[N-]
- composite z-score [1]: 1.11
- z-score [2]: -3.04 (inactive)
- z-score [3]: 1.13 (inactive)
- z-score [4]: -1.4 (inactive)
- composite z-score [5]: 1.71
- composite z-score [6]: 0.317
- composite z-score (Torsin-1A (Homo sapiens) [7]): 0.466
- composite z-score (Torsin-1A (Homo sapiens) [8]): 0.78
- composite z-score [9]: 0.425
- z-score [10]: 1.78 (inactive)
- composite z-score [11]: 0.598
- z-score [12]: 30.9 (active)
- z-score [13]: 27.9 (active)
- z-score [14]: 2.08 (inactive)
- z-score [15]: 6.66 (inactive)
- z-score [16]: 1.55
- z-score [17]: -2.28 (inactive)
- z-score [18]: -0.17 (inactive)
- z-score [19]: -2.3
- z-score [20]: 0.117

SMILES: [N-]=[N+]=NCc1ccccc1C[C@@]1(C(=O)O)N=C(c2ccc(OCCCO)cc2)O[C@@H]1c1ccccc1
- composite z-score [1]: 0.0855
- z-score [2]: -0.563 (inactive)
- z-score [3]: -0.137 (inactive)
- z-score [4]: 0.718 (inactive)
- composite z-score [5]: 0.246
- composite z-score [6]: -0.0421
- composite z-score (Torsin-1A (Homo sapiens) [7]): -0.233
- composite z-score (Torsin-1A (Homo sapiens) [8]): 0.0019
- composite z-score [9]: -0.515
- z-score [10]: 0.706 (inactive)
- composite z-score [11]: -0.0654
- z-score [12]: 15.1 (active)
- z-score [13]: 2.07 (inactive)
- z-score [14]: 0.912 (inactive)
- z-score [15]: 0.199 (inactive)
- z-score [16]: 0.218
- z-score [17]: 1.07 (inactive)
- z-score [18]: 1.34 (inactive)
- z-score [19]: 1.48
- z-score [20]: 0.349
